Data on 8 compounds can be found in PubChem BioAssay (NCI).

Structures are written as SMILES. The panel holds about 83,000 compounds, 20% with a hit somewhere; the sample as a whole holds those more often.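 Cells were grown in 96-well plates and exposed to the test compound at a single concentration for 48 hours; results are reported as percent growth, with values below 10 considered active.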 Values without a mark were called inactive. The source made the active and inactive calls.

Test systems include NCI-H23 lung; NCI-H226 lung; NCI-H322M lung; HOP-62 NSCLC; NCI-H460 lung; NCI-H522 lung; A549/ATCC NSCLC; 786-0 renal; COLO 205 colon; DU-145 prostate; K-562 leukemia; MALME-3M melanoma; MDA-MB-231 breast; RXF 393 renal; SF-268 CNS; SF-295 CNS; SF-539 CNS; UACC-257 melanoma; M14 melanoma; HCT-15 colon.
What all share (experiment): NCI-60 one-dose screen, 48 h (100 = growth as untreated, 0 = no growth, -100 = all killed)
Conditions in all cases: 10 µM

`S=C1SCC(c2ccccc2)S1` (stereo not given): the growth was 113% in the assay with NCI-H23 lung; 101% in the assay with NCI-H226 lung; 111% with NCI-H322M lung; 108% with HOP-62 NSCLC; 114% in the assay on NCI-H460 lung; 131% with NCI-H522 lung. For the same compound, the growth in the assay with A549/ATCC NSCLC is 102%; in the assay with 786-0 renal, 109%; in the assay with COLO 205 colon, 111%; in the assay with DU-145 prostate it was 125%; in the assay with K-562 leukemia, 106%; in the assay with MALME-3M melanoma it was 118%. Further, the growth in the assay with MDA-MB-231 breast was 107%; in the assay with RXF 393 renal, 105%; in the assay on SF-268 CNS it was 111%; with SF-295 CNS it was 117%; in the assay with SF-539 CNS, 95.7%; in the assay with UACC-257 melanoma, 89.6%. Besides, the growth was 113% in the assay on M14 melanoma and 100% in the assay with HCT-15 colon.

In the case of `CC1=C(N2CCOCC2)C(N2CCOCC2)=C(C)C(=O)C1=O`, the growth was 103% in the assay on NCI-H23 lung; 98.2% with NCI-H226 lung; 114% in the assay with NCI-H322M lung; 93.6% with HOP-62 NSCLC; 104% with NCI-H460 lung; 99.1% in the assay on NCI-H522 lung. Moreover, the growth in the assay with A549/ATCC NSCLC is 102%; in the assay on 786-0 renal, 102%; with COLO 205 colon, 103%; in the assay with DU-145 prostate, 108%; in the assay with K-562 leukemia, 93%; in the assay with MALME-3M melanoma, 101%. In addition, the growth in the assay on MDA-MB-231 breast was 115%; in the assay with RXF 393 renal, 101%; in the assay on SF-268 CNS, 93.3%; with SF-295 CNS, 97.2%; with SF-539 CNS, 103%; with UACC-257 melanoma, 91.5%. Moreover, the growth is 103% in the assay with M14 melanoma and 99.6% in the assay with HCT-15 colon.

Consider `CCOC(=O)C(CSC(c1ccccc1)(c1ccccc1)c1ccccc1)NC(=O)C(CSC(c1ccccc1)(c1ccccc1)c1ccccc1)NC(c1ccccc1)(c1ccccc1)c1ccccc1` (stereo not given), for which the growth is 116% in the assay with NCI-H23 lung; 93.5% with NCI-H226 lung; 101% in the assay with NCI-H322M lung; 101% with HOP-62 NSCLC; 106% with NCI-H460 lung; 99.4% in the assay with NCI-H522 lung. Besides, the growth was 95.1% with A549/ATCC NSCLC; 104% with 786-0 renal; 112% with COLO 205 colon; 115% with DU-145 prostate; 112% in the assay with K-562 leukemia; 108% in the assay on MALME-3M melanoma. The growth was 108% with MDA-MB-231 breast; 97.4% in the assay on RXF 393 renal; 110% in the assay on SF-268 CNS; 86.7% in the assay on SF-295 CNS; 112% in the assay on SF-539 CNS; 88.8% with UACC-257 melanoma. The growth in the assay on M14 melanoma was 111%; in the assay on HCT-15 colon, 100%.

Regarding `CN1CC[C@@H](c2c(O)cc(O)c3c(=O)cc(-c4ccccc4Cl)oc23)[C@@H](O)C1`, the growth was -13.3% (active) in the assay with NCI-H23 lung; 11.8% in the assay with NCI-H226 lung; 4.68% (active) with NCI-H322M lung; 12.1% with HOP-62 NSCLC; 5.19% (active) in the assay with NCI-H460 lung; -42.6% (active) in the assay on NCI-H522 lung. Besides, the growth with A549/ATCC NSCLC is 14.2%; in the assay with 786-0 renal, 13%; in the assay on COLO 205 colon it was -51% (active); with DU-145 prostate, 1.56% (active); with K-562 leukemia, -23.8% (active); with MALME-3M melanoma, -68.9% (active). Further, the growth in the assay on MDA-MB-231 breast was 13.4%; in the assay on RXF 393 renal, 12.4%; with SF-268 CNS it was 9.12% (active); in the assay on SF-295 CNS, 7.54% (active); in the assay on SF-539 CNS, -31.3% (active); with UACC-257 melanoma it was 15.5%. For the same compound, the figures for the growth in the assay with M14 melanoma and with HCT-15 colon were -58.9% (active) and -26.7% (active), respectively.

Take `COc1ccc(-c2csc(NC(=O)CSc3nc(C)c(-c4ccccc4)n3Nc3ccccc3)n2)cc1`: the growth was 21.8% in the assay on NCI-H23 lung; 63.8% in the assay on NCI-H226 lung; 69.8% in the assay on NCI-H322M lung; 71.1% with HOP-62 NSCLC; 43.2% in the assay with NCI-H460 lung; 58.2% in the assay with NCI-H522 lung. Moreover, the growth is 36.6% in the assay on A549/ATCC NSCLC; 53.3% with 786-0 renal; 66.6% with COLO 205 colon; 65.3% in the assay with DU-145 prostate; 24.8% in the assay on K-562 leukemia; 60.4% in the assay with MALME-3M melanoma. In addition, the growth in the assay with MDA-MB-231 breast was 65.8%; with RXF 393 renal, 63.9%; in the assay with SF-268 CNS, 44.7%; with SF-295 CNS, -9.42% (active); in the assay on SF-539 CNS, 72.7%; in the assay with UACC-257 melanoma, 89.3%. The figures for the growth in the assay on M14 melanoma and in the assay on HCT-15 colon were 50.4% and 44.2%, respectively.

As to `COc1ccc(-c2ccc(-c3ccc(C(=N)N)cn3)o2)cc1`, the growth is 85.1% with NCI-H23 lung; 78.7% with NCI-H226 lung; 77.6% with NCI-H322M lung; 72.1% in the assay on HOP-62 NSCLC; 82.2% in the assay with NCI-H460 lung; 76.6% in the assay with NCI-H522 lung. The growth was 69.5% in the assay with A549/ATCC NSCLC; 91.3% with 786-0 renal; -41.2% (active) in the assay on COLO 205 colon; 88.6% in the assay with DU-145 prostate; 24.7% with K-562 leukemia; 39.4% in the assay on MALME-3M melanoma. In addition, the growth with MDA-MB-231 breast was 47.4%; in the assay on RXF 393 renal it was 85.7%; in the assay with SF-268 CNS, 81.2%; with SF-295 CNS it was 68.7%; with SF-539 CNS, 79.7%; with UACC-257 melanoma, 62.8%. The growth was 75.3% in the assay with M14 melanoma and 59.8% with HCT-15 colon.

Take `CC1(C)CCC(=NNC(N)=S)CC1`: the growth in the assay on NCI-H23 lung is 99.1%; in the assay with NCI-H226 lung, 110%; in the assay on NCI-H322M lung, 115%; in the assay with HOP-62 NSCLC it was 111%; with NCI-H460 lung, 104%; in the assay with NCI-H522 lung, 97.1%. Moreover, the growth was 106% in the assay with A549/ATCC NSCLC; 113% with 786-0 renal; 125% in the assay with COLO 205 colon; 111% with DU-145 prostate; 94.6% in the assay on K-562 leukemia; 107% in the assay on MALME-3M melanoma. The growth with MDA-MB-231 breast was 116%; in the assay with RXF 393 renal it was 115%; with SF-268 CNS it was 103%; with SF-295 CNS, 88.2%; with SF-539 CNS, 98.1%; in the assay with UACC-257 melanoma it was 102%. Also, the growth with M14 melanoma was 113%; in the assay on HCT-15 colon, 98.8%.

As to `Cc1cccc(C)c1NC(=O)c1sc2nc3c(cc2c1N)C(=O)CCC3`, the growth with NCI-H23 lung is 65.6%; in the assay with NCI-H226 lung, 83%; in the assay with NCI-H322M lung it was 46.4%; with HOP-62 NSCLC, 112%; with NCI-H460 lung, 25.4%; with NCI-H522 lung, 61.7%. The growth in the assay on A549/ATCC NSCLC is 35.6%; in the assay with 786-0 renal it was 92.2%; in the assay with COLO 205 colon it was 15.2%; in the assay on DU-145 prostate, 93.2%; in the assay with K-562 leukemia, 64%; in the assay with MALME-3M melanoma, 74.7%. Also, the growth was 79% in the assay with MDA-MB-231 breast; 94.4% in the assay on RXF 393 renal; 103% in the assay on SF-268 CNS; 49.9% in the assay on SF-295 CNS; 101% in the assay with SF-539 CNS; 73.7% in the assay with UACC-257 melanoma. The figures for the growth in the assay with M14 melanoma and with HCT-15 colon were 87.3% and 60.3%, respectively.
